The results in this text go back to PubChem BioAssay AID686978 (National Center for Advancing Translational Sciences (NCATS), 2013).

Molecules are shown by their SMILES. Values joined by “and” are separate entries in the source; they are usually repeats but may differ in a detail not shown here. Equal values may be shown once. About 64,000 (15%) of roughly 420,000 compounds were called active. Not shown: some 27% with an inconclusive outcome. Calls follow the shape of the dose curve; as a rule, active = well fitted inhibition curve with a large enough effect; inconclusive = small, poorly fitted or top-dose-only effect; inactive = flat fitted curve, though single readings scatter. The sample as a whole holds a higher share of actives than the screen did.
% is scaled to controls: 0 for no effect and ±100 for the full control effect; potency is read from the fitted curve at half-maximal effect.

A short description of this experiment: qHTS for Inhibitors of human tyrosyl-DNA phosphodiesterase 1 (TDP1): qHTS in cells in absence of CPT. Also: nearly all actives have a fitted effect of over 55% in size. The conditions noted are these: DT40 Tdp1-/- hTDP1 cells, no CPT, ATP luminescence, 48 h; series mostly up to 46.2 µM; activity change, negative = growth inhibition: at the top concentration. In outline:
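A cellular qHTS used chicken DT40 cells lacking endogenous Tdp1 but carrying stably transfected human TDP1. Compounds were applied without camptothecin, and cell growth kinetics were judged by ATP-dependent luminescence after ≥48 hr.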
With `Cc1ccc(C2CN(C)CC2C(=O)c2ccc(F)cc2)cc1` (centres undefined), the “activity change, negative = growth inhibition” value was -12.1% (inactive).

With `Cc1cccc(-n2c(O)c(C=NC34CN5CN(CN(C5)C3)C4)c(=O)[nH]c2=O)c1`, the “activity change, negative = growth inhibition” value was 6.16% (inactive).

In the case of `CCOP(=O)(OCC)C(NC(=O)c1ccc(OC)cc1)C(Cl)(Cl)Cl` (centres undefined), the “activity change, negative = growth inhibition” value was -5.09% (inactive).

Consider `O=c1[nH]c(=O)n(CCc2ccccc2)c(O)c1/C=N/N1CCOCC1`, for which the “activity change, negative = growth inhibition” value was -2.42% (inactive).

In the case of `Cc1ccc(Cl)cc1N1CCN(C(=O)C2CCC(CNS(=O)(=O)c3cccs3)CC2)CC1` (centres undefined), the Potency was 18.4 µM (active).

As for `O=C(O)COc1ccccc1/C=C1\C(=O)NC(=O)N(CCC2=CCCCC2)C1=O`, the “activity change, negative = growth inhibition” value is 0.529% (inactive).

With `COC(=O)CN1C(=O)C2(C(C(=O)OC)=C(N)Oc3ccccc32)C2=C1CC(C)(C)CC2=O` (centres undefined), the Potency entry was “inactive”.

`CNC(=O)Nc1ccc(C(O)(C(=O)OC)C(F)(F)F)cc1` (centres undefined): the “activity change, negative = growth inhibition” value is -2.08% (inactive).

On to `O=C(CN1CCCC1=O)NCCc1ccccc1`, for which the “activity change, negative = growth inhibition” value was -11.4% (inactive).

With `CCC/C(=N\O)c1c[nH]c2ccccc12`, the “activity change, negative = growth inhibition” value is -19.1% (inactive).

Regarding `COc1ccccc1NC(=O)N1C[C@@H]2C[C@@H](C1)c1cccc(=O)n1C2`, the “activity change, negative = growth inhibition” value is 2.23% (inactive).

Regarding `CCCCC(=O)N/N=C/c1c(O)n(CC)c(=S)n(CC)c1=O`, the Potency is 10.3 µM (active).

As to `CC[C@H]1CN2CCc3cc(OC)c(OC)cc3[C@@H]2C[C@@H]1C[C@H]1NCCc2cc(OC)c(OC)cc21`, the Potency was 150 nM (active) and 36.6 nM (active).

With `c1ccc2c(c1)[I+]c1ccccc1-2`, the Potency was 33.5 nM (active) and 15.8 nM (active) and 126 nM (active).

On to `Cc1ccc(NC(=O)N(Cc2ccc3c(c2)OCO3)C2CCN(Cc3ccccc3)CC2)cc1F`, for which the Potency was 23.1 µM (active).

On to `C[C@@]1([C@@H](NP(=O)(c2ccccc2)c2ccccc2)c2ccccc2)C[C@H]1CCO`, for which the Potency was 18.4 µM (active).

Regarding `CCOC(=O)[C@]12Cc3cc(OC)ccc3[C@H]1N(C(C)C)C(=O)c1ccccc12`, the Potency was 6.51 µM (active).

With `Cc1ccc(-n2c(O)c(C=NCC3CCCO3)c(=O)[nH]c2=O)c(C)c1` (centres undefined), the “activity change, negative = growth inhibition” value is -4.24% (inactive).

As for `CN(C)C(=O)Oc1ccc2c(c1)O/C(=C\c1ccccc1)C2=O`, the “activity change, negative = growth inhibition” value was 1.24% (inactive).

For `CO[C@@H]1C[C@@H](C[C@H]2CC[C@H](C)[C@@H]([C@@H](C)C(=O)O)O2)O[C@]2(O[C@](C)([C@H]3CC[C@@](C)(C4OC([C@H]5O[C@@](O)(CO)[C@H](C)C[C@@H]5C)C[C@@H]4C)O3)C[C@H]2C)[C@@H]1C` (some centres undefined), the Potency is 0.588 µM (active).

For `CN1CCC(OC(=O)c2cccc(F)c2)CC1`, the “activity change, negative = growth inhibition” value is -23.6% (inactive).

As to `O=C(N/N=C/c1ccc([N+](=O)[O-])o1)c1cc([N+](=O)[O-])cc([N+](=O)[O-])c1O`, the “activity change, negative = growth inhibition” value is -54% (inactive).

As for `Cc1ccc(S(=O)(=O)N2CCCc3cc(NS(=O)(=O)c4cc(C)ccc4C)ccc32)cc1`, the Potency was 13 µM (active).

Consider `Cc1nc2nc(C)c(CCC(=O)N3CCC4(CC3)OCCO4)c(C)n2n1`, for which the “activity change, negative = growth inhibition” value was -0.828% (inactive).

Regarding `O=c1[nH]c(O)c(C=Nc2cc(F)cc(F)c2)c(=O)[nH]1`, the “activity change, negative = growth inhibition” value was -3.87% (inactive).

With `COc1ccc(-c2nc(CS(=O)CC(=O)N3CCC4(CC3)OCCO4)c(C)o2)cc1` (centres undefined), the “activity change, negative = growth inhibition” value is 2.45% (inactive).

Consider `Cc1ccc(S(=O)(=O)N(C)c2ccc(C(=O)NCC3(N(C)C)CCCCC3)cc2)cc1`, for which the “activity change, negative = growth inhibition” value was -11.7% (inactive).

As to `CCN(Cc1ccccc1)S(=O)(=O)c1ccc2c(c1)CCCN2C(C)=O`, the Potency is 18.4 µM (active).

Regarding `COc1ccc(C)cc1N(CC(=O)N1CCC(C)CC1)S(=O)(=O)c1ccc(C)cc1`, the Potency was 13 µM (active).

For `O=C(Cc1ccccc1[N+](=O)[O-])N1CCN(Cc2ccc3c(c2)OCO3)CC1`, the “activity change, negative = growth inhibition” value was -18.5% (inactive).

`Cc1ccc(NC(=O)COc2ccc(-n3ccnc3)cc2)cc1Cl`: the Potency is 20.6 µM (active).

For `OC1/C(=C/c2ccc(C(F)(F)F)cc2)N2CCC1CC2` (centres undefined), the “activity change, negative = growth inhibition” value was -13% (inactive).

Take `CC1CCCN1CCC(C(N)=O)(c1ccccc1)c1ccccc1` (centres undefined): the “activity change, negative = growth inhibition” value was -4.44% (inactive).

Regarding `CCOC(=O)C1CN(C)CCC1=O` (centres undefined), the “activity change, negative = growth inhibition” value is -26% (inactive).

On to `CC[N+]1(C)CCCC(OC(=O)C(O)(c2ccccc2)c2ccccc2)C1` (centres undefined), for which the Potency entry is “inactive”.

`COc1cc(Cl)ccc1Nc1ncc(C(=O)N2CCN(c3ccccc3OC)CC2)c2ccccc12`: the Potency is 5.8 µM (active).

For `CCOP(=S)(OCC)SCOC(=O)NCC(=O)OC`, the “activity change, negative = growth inhibition” value was -18.9% (inactive).

Turning to `CCN1CCN(c2nc3c(c(=O)[nH]2)CCC3)CC1`, the Potency result was “inactive”.

Turning to `COP(=O)(NS(=O)(=O)c1ccccc1)OC`, the “activity change, negative = growth inhibition” value was 10.3% (inactive).

As to `CNC(=S)N/N=C1\C2CN3CCN(C2)CC1(c1ccccc1)C3`, the “activity change, negative = growth inhibition” value is 6.18% (inactive).

With `CN(c1ccccc1)c1ccc([N+](=O)[O-])c2nonc12`, the Potency was 16.4 µM (active).

For the compound `O=C(NCC(c1cccnc1)N1CCN(c2ccccc2)CC1)Oc1ccccc1` (centres undefined), the Potency result is “inactive”.

With `O=c1[nH]c(=O)n(-c2ccc(F)cc2)c(O)c1C=NCCN1CCCCC1`, the “activity change, negative = growth inhibition” value was 4.02% (inactive).

Turning to `Cc1ccc([C@H]2C[C@H](O)[C@@H](n3cc(COC(=O)c4ccccc4)nn3)CN2CC2CCCCC2)cc1`, the Potency is 20.6 µM (active).

As to `CC/C(=N\NC(=O)c1ccccc1O)c1c(O)n(Cc2ccccc2)c(=O)[nH]c1=O`, the “activity change, negative = growth inhibition” value is 22.5% (inactive).

`CNP1(NC)=Nc2nn(-c3ccccc3)c(N)c2C(c2ccccc2)=N1`: the “activity change, negative = growth inhibition” value was -8.1% (inactive).

Regarding `C[C@@]12CCC3C(CC[C@@H]4CC(O)CC[C@@]34C)C1CCC2O` (some centres undefined), the “activity change, negative = growth inhibition” value was 7.33% (inactive).

Regarding `CCC1(C)CC(CCNCc2ccc(N(C)C)cc2)(c2ccc(F)cc2)CCO1` (centres undefined), the Potency was 16.4 µM (active).

As for `O=c1[nH]c(=S)[nH]c(O)c1/C=C1\C=Nc2ccccc21`, the Potency is 9.2 µM (active).

On to `Cc1ccccc1N1C(=O)NC(=O)/C(=C\c2cc(C)n(C)c2C)C1=O`, for which the “activity change, negative = growth inhibition” value is 0.262% (inactive).

As to `Fc1ccc(N2CCN(Cc3ccc4c(c3)OCO4)CC2)cc1`, the “activity change, negative = growth inhibition” value is -7.95% (inactive).

Consider `COc1ccc(CNC(=O)c2cc3c(-c4ccccc4F)nn(C)c3s2)c(OC)c1`, for which the Potency was 6.51 µM (active).

`O=C(CCCn1c(=O)[nH]c2cc(Cl)ccc2c1=O)N1CCC2(CC1)OCCO2`: the “activity change, negative = growth inhibition” value was -6.95% (inactive).

With `CC(=O)NCC1=C(c2ccc3ccccc3c2)C[C@@H]2CC[C@H]1N2Cc1ccco1`, the Potency is 23.1 µM (active).

For `CC[N+](CC)(CC)CCCCCCCCCC[N+](CC)(CC)CC`, the “activity change, negative = growth inhibition” value was -1.16% (inactive).

Consider `CC1([N+](=O)[O-])COP(=O)(Nc2ccc(F)cc2)OC1` (centres undefined), for which the “activity change, negative = growth inhibition” value is 0.324% (inactive).

With `OCC#CC[N+]1(CC#Cc2ccccc2)CCCC1`, the “activity change, negative = growth inhibition” value is 26.8% (inactive).

As for `C/C(CCc1c[nH]c2ccccc12)=N\O`, the “activity change, negative = growth inhibition” value is -14.6% (inactive).

In the case of `C=C(C)C1(CCCC)C(=O)NC(=S)NC1=O`, the “activity change, negative = growth inhibition” value was -16.4% (inactive).

Regarding `COc1ccc(-n2c(-c3ccccc3)nc3ccccc3c2=O)cc1`, the Potency is 13 µM (active).

As to `COc1cc(OC)cc(C2(C#N)CCN(C)CC2)c1`, the “activity change, negative = growth inhibition” value is 6.77% (inactive).

Take `CN(C)CCCN=Cc1c(O)n(Cc2ccco2)c(=O)[nH]c1=O`: the “activity change, negative = growth inhibition” value is -1.96% (inactive).

For the compound `COc1ccc2[nH]cc(CCNCc3ccc(Br)cc3)c2c1`, the Potency is 10.3 µM (active).

As to `Cc1cc(C=C2C(=O)NC(=O)NC2=O)c(C)n1-c1ccncc1`, the “activity change, negative = growth inhibition” value was -8.31% (inactive).

Regarding `COc1ccccc1C1=NCc2nnc(CSC)n2-c2ccc(Cl)cc21`, the “activity change, negative = growth inhibition” value was -17% (inactive).

With `COC(=O)C[C@H]1CC[C@H]2NC[C@@H](O)COC[C@@H]2O1`, the “activity change, negative = growth inhibition” value was 9.41% (inactive).

As for `CCCCC(=O)N/N=C/c1c(O)n(-c2ccccc2)c(=O)[nH]c1=O`, the “activity change, negative = growth inhibition” value is -10.2% (inactive).

Turning to `CC(=NCc1ccc2c(c1)OCO2)c1c(O)[nH]c(=O)[nH]c1=O`, the “activity change, negative = growth inhibition” value is -20.8% (inactive).

As to `COCCNC(=O)CN1C2CCC1CC(O)(c1cccnc1)C2` (centres undefined), the “activity change, negative = growth inhibition” value is -16.8% (inactive).
